Assay outcomes from PubChem BioAssay.
Compounds with a hit are over-represented: about 6.6% of the library has one in this group of screens.
NR3A LBD binder: NR3A (human) ligand-binding domain modulation; hit rate 2.5% among 340,000; NR3A LBD differential scanning fluorimetry, Tm shift; 0% = protein alone, 100% = glycine-bound protein; Tm shift relative to glycine control, % at 25 µM;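 active = melting temperature shift of at least 10% of the positive control shift, at one fixed dose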
Mdm2 MdmX PPI: inhibitors of human Mdm2/MdmX interaction; SaOS-2 split-luciferase Mdm2/MdmX complementation, luminescence; inhibition, % at 8 µM; hit rate 3% among 330,000;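 active = inhibition of at least 50% at 8 µM in the primary screen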
Target sequence (O15151 whole entry, looked up): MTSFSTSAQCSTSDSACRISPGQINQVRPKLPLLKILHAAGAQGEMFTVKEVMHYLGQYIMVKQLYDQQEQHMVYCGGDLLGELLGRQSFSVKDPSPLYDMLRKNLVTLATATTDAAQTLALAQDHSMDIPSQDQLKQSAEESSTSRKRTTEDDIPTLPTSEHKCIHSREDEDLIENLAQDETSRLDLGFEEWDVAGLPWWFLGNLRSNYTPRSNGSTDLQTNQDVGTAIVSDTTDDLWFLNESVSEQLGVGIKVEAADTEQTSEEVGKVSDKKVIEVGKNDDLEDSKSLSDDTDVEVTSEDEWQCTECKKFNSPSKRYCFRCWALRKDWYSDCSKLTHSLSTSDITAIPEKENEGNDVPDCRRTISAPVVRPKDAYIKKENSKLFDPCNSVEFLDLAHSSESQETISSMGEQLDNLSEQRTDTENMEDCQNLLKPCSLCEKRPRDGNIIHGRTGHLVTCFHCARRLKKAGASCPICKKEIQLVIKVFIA
Target sequence (Q00987 whole entry, looked up): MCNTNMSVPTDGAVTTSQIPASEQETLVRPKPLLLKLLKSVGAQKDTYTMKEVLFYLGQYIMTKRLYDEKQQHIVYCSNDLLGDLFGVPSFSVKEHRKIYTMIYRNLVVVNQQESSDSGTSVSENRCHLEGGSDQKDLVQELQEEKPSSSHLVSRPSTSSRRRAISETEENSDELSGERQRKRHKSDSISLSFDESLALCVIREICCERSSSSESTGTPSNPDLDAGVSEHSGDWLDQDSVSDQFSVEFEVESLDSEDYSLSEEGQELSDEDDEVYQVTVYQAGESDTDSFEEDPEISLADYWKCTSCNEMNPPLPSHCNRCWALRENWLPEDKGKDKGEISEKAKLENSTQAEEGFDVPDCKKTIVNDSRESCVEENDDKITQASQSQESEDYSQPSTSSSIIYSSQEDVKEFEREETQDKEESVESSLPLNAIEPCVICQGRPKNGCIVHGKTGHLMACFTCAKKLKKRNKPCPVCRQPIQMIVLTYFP
Gli-Sufu block: blocks Gli-Sufu signaling in a luciferase reporter; Sufu-KO-LIGHT fibroblasts, Gli luciferase reporter luminescence; inhibition, % at 5 µM; hit rate 0.74% among 340,000;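 active = inhibition above about 55%, limit read from the data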;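 also: 0% = DMSO-treated cells and 100% = wells with medium but no cells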
CSC inhib: cancer stem cell inhibition. cancer stem cell-like cells viability, luminescence. inhibition, % at 7.5 µM. hit rate 1.1% among 300,000; in the data active = inhibition above about 75%; inconclusive = no clear call, values can overlap the other calls; tested in HMLE shEcad cells
MPTP block: permeability transition pore inhibition | inhibition, % at 10 µM | isolated mouse mitochondria, Ca2+ swelling absorbance, 30 min | hit rate 1.4% among 360,000;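 active = inhibition of 50% or more, scaled per plate between neutral and stimulator controls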;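 also: 0% = DMSO wells given calcium and 100% = 1 mM EGTA wells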
Beta cell apopt: beta cell apoptosis inhibition; AID 435005; protection from apoptosis, % (no concentration beside the values); INS-1E cytokine-induced death, ATP luminescence, 48 h; percent of positive-control rescue, neutral wells zero; hit rate 0.8% among 300,000;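 active = Every replicate reaches about 75%, or at least half do and their mean reaches it too, limit read from the data; inconclusive = At least half of replicates reach the limit but their mean does not; inactive = Under half of replicates reach the limit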;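 also: 0% = cytokine-treated negative control wells and 100% = positive control rescue; higher means more ATP so stronger rescue from cytokine killing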
Mdm2 MdmX conf: human Mdm2/MdmX binding inhibition, confirmed; shares compounds with Mdm2 MdmX PPI; luminescent assay; inhibition, % at 8 µM; hit rate 55% among 10,000; in the data active = inhibition above about 40%
Full FLuc ctr: counter-screen for Mdm2/MdmX inhibitors: full-length luciferase; shares compounds with Mdm2 MdmX PPI; SaOS-2 full-length luciferase counterscreen, luminescence; inhibition, % at 8 µM; hit rate 77% among 6,200; AID 504607;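 active = mean inhibition at 8 µM reaching about 37%, which flags the compound as non-specific, limit read from the data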;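 also: p53-null SaOS-2 cells with luciferase driven by a doxycycline-inducible promoter; compound on cells about two nights before reading with doxycycline added after day one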
* marks the source's active call; other numbers are inactive results; ? = inconclusive; · = no result shown.

SMILES	NR3A LBD binder	Mdm2 MdmX PPI	Gli-Sufu block	CSC inhib	MPTP block	Beta cell apopt	Mdm2 MdmX conf	Full FLuc ctr
COc1ccc(/C=N/NC(=S)Nc2cc(S(=O)(=O)N3CCOCC3)ccc2N2CCOCC2)cc1O	-10	51*	17	29	1	8	45*	83*
CN(C#N)c1nc(N2CCOCC2)nc(N2CCOCC2)n1	1	7	17	·	-1	-5	·	·
CN(CC(=O)Nc1cccc(F)c1)C(=O)C1CCN(S(=O)(=O)c2ccc3c(c2)OCCO3)CC1	-3	18	-4	-3	-1	·	·	·
Cc1ccc(CNC(=O)Cc2ccc(-c3ccccc3)cc2)cc1	0	58*	45	-13	0	4	61*	73*
Cc1nn(CC(=O)Nc2cccc(Cl)c2)c(=O)c2cc(-c3ccccc3)nn12	-5	56*	0	-21	2	-4	12	·
COC(=O)C(=Cc1ccncc1)c1cccc2ccccc12	·	·	·	·	0	·	·	·
CC1CC(=O)c2c(cc3c(-c4c(O)cc(O)c5c(O)c6c(cc45)OC(C)CC6=O)c(O)cc(O)c3c2O)O1 (stereo not given)	24*	100*	23	-1	18	98*	93*	5
Cn1cc(/C=N/NC(=O)c2cccc([N+](=O)[O-])c2)c2ccccc21	-16	61*	5	-11	1	3	-8	·
COc1cccc(/C=N/NC(=O)c2c(C)nc3ccc(Cl)cn23)c1O	-2	68*	84*	71	1	123*	78*	34
CC(/C=N/NC(=O)c1cc(-c2ccc(Cl)cc2)nc2ccccc12)=C\c1ccco1	6	66*	-19	14	1	34	0	·
O=C(NC1CCN(Cc2ccccc2)CC1)c1cccc(S(=O)(=O)Nc2cc(C(F)(F)F)ccc2Cl)c1	2	15	23	21	4	5	·	·
Cc1nnc(N2CCCC(C(=O)Nc3cc(F)ccc3F)C2)c2nn(-c3ccccc3)c(C)c12 (stereo not given)	0	96*	-2	30	-1	11	50*	73*
O=C(CCN1CCCCC1)c1ccccc1	-13	-2	3	8	4	-7	·	·
CCCC[C@@H](CN[C@H](C)CNC)NCC1CCC(C(C)(C)C)CC1 (stereo not given in full)	2	100*	16	126*	·	93*	97*	56*
O=C(Nc1cccc(/C=C/c2ccccn2)c1)c1ccc(-n2cncn2)c([N+](=O)[O-])c1	-2	62*	3	28	-1	·	38	·
Cc1cc(C(=O)OCC(=O)NCc2ccco2)c(C)n1-c1ccc(F)cc1	-1	56*	-13	56	0	22	52*	66*
CCC(=O)N1CCC1(C)C(=O)NCc1ccc(SC)cc1 (stereo not given)	·	·	·	·	-1	·	·	·
CN1CCN(CCCNC(=O)c2ccc3c(Cl)c4c(nc3c2)CCCC4)CC1	-1	76*	23	-18	-1	-1	42*	58*
COc1ccc(C2=Nn3c(nnc3-c3ccccn3)SC2)cc1	-1	29	22	38	0	1	·	·
Cc1ccc(C(=O)N2CCN(c3ncnc4c(C)csc34)CC2)cc1	1	24	-3	-5	34	2	·	·
Cc1nc(SCC(=O)Nc2ccc(F)cc2)c(C#N)c(C)c1CC(=O)c1ccc(Br)cc1	-1	97*	3	-2	1	-7	76*	80*
O=C(NC1CCCCC1)c1cccc2c1C(=O)c1ccc(-c3ccc(OC(F)(F)F)cc3)cc1S2(=O)=O	1	71*	-4	·	0	40	29	79*
Cc1ccc(S(=O)(=O)N(C)c2ccc(OCC(=O)NCC3(N(C)C)CCCCC3)cc2)cc1	0	23	29	35	-1	-3	·	·
CCOC(=O)c1c(NC(=O)c2ccno2)c2cc([N+](=O)[O-])ccc2n1C	3	20	4	-8	1	-3	·	·
COc1ccc(C(=O)NNC(=O)c2ccccn2)cc1	-1	98*	-54	16	0	0	94*	22
SMILES	NR3A LBD binder	Mdm2 MdmX PPI	Gli-Sufu block	CSC inhib	MPTP block	Beta cell apopt	Mdm2 MdmX conf	Full FLuc ctr
CNC(=O)NC(=O)CSc1ccc(S(=O)(=O)N2CCOCC2)cn1	0	8	0	-2	-2	6	·	·
COc1cccc(C(=O)Nc2ccc3nc(N4CCN(c5ncccn5)CC4)cc(C)c3c2)c1OC	·	98*	·	61	·	24	88*	7
Fc1ccccc1Sc1ccccc1CNC1=NCCN1	1	-15	41	·	1	·	·	·
Cc1cc(C(=O)NNCc2ccccc2)no1	-1	8	-9	-5	0	·	·	·
COc1ccc(Cn2c(=O)[nH]c3cc(C(=O)NC4CCN(Cc5ccccc5)CC4)ccc32)cc1	-1	24	48	0	-1	2	·	·
CCCOc1ccc(-c2nc(N3CCN(C)CC3)c3ccccc3n2)cc1	0	-59	-57	19	2	8	·	·
O=C(CCNS(=O)(=O)c1ccc(Cl)cc1)N1CCN(c2ccccn2)CC1	-1	6	6	0	0	-5	·	·
CCOc1cc(C(=O)O/N=C(\N)c2ccccn2)cc(OCC)c1OCC	-1	77*	-16	-7	0	3	68*	85*
CCOc1cc(N2CCOCC2)c(OCC)cc1NC(=O)c1cc(-c2ccco2)nc2ccccc12	-1	70*	23	12	1	16	66*	72*
Cc1c(NC(=O)C(C)OC(=O)c2ccc([N+](=O)[O-])cc2Cl)c(=O)n(-c2ccccc2)n1C (stereo not given)	0	·	0	·	-1	·	·	·
COc1ccccc1NC(=O)N(Cc1ccco1)Cc1cc2ccc(C)c(C)c2[nH]c1=O	1	50	-5	-23	-6	-10	·	·
O=C(Nc1ccccc1)c1nc[nH]c1C(=O)NCCCNC(=O)c1[nH]cnc1C(=O)Nc1ccccc1	9	39	-6	-6	-1	3	·	·
Brc1ccc2ncc3ccccc3c2c1	3	·	-10	·	0	·	·	·
CN(C)CCCN(Cc1cc2cc3c(cc2[nH]c1=O)OCO3)C(=S)Nc1cccc(Cl)c1	-1	59*	40	·	-2	-6	29	·
COc1ccc(-c2cn(CCN)c(-c3ccncc3)n2)cc1	6	9	-5	-3	-1	-5	·	·
CCOC(=O)c1c(NC(=O)CSc2nc3ccc(C)cc3[nH]2)sc2c1CC(C)(C)NC2(C)C	-2	75*	19	78*	2	-5	48*	69*
